SMILES strings stand for the structures. Active and inactive are the calls of the source.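 Rule for the calls: active = cell survival after UV exposure 2 SD above solvent-only control wells at 10 µM, confirmed on one or two repeats; inactive = the rest.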

Outcome data for 18 compounds are collected here from PubChem BioAssay AID1347383 (Zoeller Lab, School of Medicine, Boston University, 2020).

The nature of the assay: cell survival after pyrene fatty acid photosensitization – ZR-82 cells, Analyticon library, screen 2, phospholipid biosynthesis inhibitor project, primary screen (AID 1347383).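 Note: survival reflects blocked phospholipid synthesis cutting uptake of the phototoxic fatty acid; compound and fatty acid exposure 3 h then viability read next day.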 To be noted: ZR-82 CHO cells, pyrene-fatty acid UV killing, CellTiter Blue; at 10 µM; peroxisome-deficient CHO-K1 variant; with DGAT-1, DGAT-2 and ACAT inhibitors.
In the case of `COc1cc(O)c(C(=O)c2c(C)cc(O)cc2OC)c(O)c1`, the result was inactive.
Consider `C=C(CO)C(=O)O[C@H]1CC(=C)[C@@H]2CC(=O)[C@H](C)[C@@H]2[C@H]2OC(=O)C(=C)[C@@H]21`, for which the result was inactive.
Turning to `CCCCC[C@H](O)[C@H]1C(=O)OC[C@H]1CO`, the result was inactive.
As for `COc1cc(/C=C(/C)C(C)Cc2ccc(O)c(OC)c2)ccc1O` (stereo not drawn), the outcome was inactive.
Then `COc1ccc(C)c2c(O)c(CC=C(C)C)c(=O)oc12`, with “inactive”.
`C/C=C/C=C/C(=O)N1CC[C@]23c4ccccc4N[C@H]4N(C)c5cccc6c5[C@]42CCN([C@H]6C2OC2(C)C)[C@H]13` (stereo partly drawn): the outcome was inactive.
On to `COc1c(OC)c2occc2c2oc(=O)ccc12`, for which the result was inactive.
On to `C/C1=C\CCC2=C[C@@H](OC2=O)c2c(C)coc2C1`, for which the result was inactive.
With `CCCCCCCCCCC1CC2=C(OC(CCCCCCC)CC2=O)C(=O)O1` (stereo not drawn), the result was inactive.
Regarding `CC1(C)O[C@]23C[C@H]1C[C@H](OC(=O)c1ccoc1)[C@]2(C)[C@@H](OC(=O)c1ccoc1)CCC3(C)O` (stereo partly drawn), the outcome was inactive.
On to `O=C1CC(c2ccc(O)cc2)Oc2cc(O)cc(O)c21` (stereo not drawn), for which the outcome was inactive.
For `O=c1ccc2cc3ccoc3cc2o1`, the outcome was inactive.
As to `CCC(O)c1cccc(O)c1CN` (stereo not drawn), the result was inactive.
Regarding `C=C(Oc1cccc(C(=O)O)c1)C(=O)O`, the result was inactive.
In the case of `COc1c(C)c2c(c(O)c1C/C=C(\C)CCCC(C)C(=O)O)C(=O)OC2` (stereo not drawn) it was “inactive”.
As for `COc1cc(CNC(=O)CCCCCCC(C)C)ccc1O`, the outcome was inactive.
Take `O=C1CC(c2ccccc2)Oc2cc(O)cc(O)c21` (stereo not drawn): the result was inactive.
As for `CCC(C)C(=O)OC1CCCC2C=CC(C)C(CCC(O)CC(O)CC(=O)O)C21` (stereo not drawn), the outcome was inactive.
